Source: PubChem BioAssay (NCATS)
Where “and” joins values, the source holds several entries; their conditions need not be identical. Equal values may be shown once. Inconclusive results are not listed. Calls of active or inactive are those of the source. Calls follow the shape of the dose curve; as a rule, active = well fitted curve in the direction sought with a large enough effect; inconclusive = small, poorly fitted or top-dose-only effect, or another doubt; inactive = no such curve, though single readings can be large; an effect the other way counts as inactive or inconclusive.

Tests used:
HaCat [1] = assay: Cytotoxic Profiling of Annotated Libraries Using Quantitative High-Throughput Screening (AID 1296008); conditions: Five cell lines viability, CellTiter-Glo ATP luminescence, 48-72 h; max response: hits give low values; also: nearly all actives have a fitted effect of over 60% in size
In short: (§1)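 Cytotoxicity was measured as CellTiter-Glo ATP luminescence, read after 10 min at room temperature. Compound treatment of the cells lasted 48 or 72 hr at 37 degrees Celsius in a qHTS format.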

KB-3-1 = assay: as above; conditions: Five cell lines viability, CellTiter-Glo ATP luminescence, 48-72 h; max response: hits give low values
In short: as §1

NIH3T3 [2] = assay: as above; conditions: Five cell lines viability, CellTiter-Glo ATP luminescence, 48-72 h; max response: hits give low values
In short: as §1

HACAT [3] = assay: qHTS assay to identify novel small-molecules to repurpose for Merkel cell carcinoma treatment (AID 1296009); conditions: MCC and control cell lines, CellTiter-Glo viability, 72 h; at 44.8 µM (top of the series) unless noted; also: nearly all actives have a fitted effect of over 60% in size; also: potency is read from the fitted curve at half-maximal effect
In short: (§2)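 72 hr, 37 degree celsius; NPC 8-pt / MIPE 11-pt dose response; compound pinned in DMSO; CellTiter-Glo, 10 min RT, luminescence; normalized to no-cell and DMSO controls.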

MCC-13 = assay: as above; conditions: MCC and control cell lines, CellTiter-Glo viability, 72 h; series mostly up to 46 µM
In short: as §2

MKL-1 = assay: as above; conditions: MCC and control cell lines, CellTiter-Glo viability, 72 h; series mostly up to 46 µM
In short: as §2

MKL-2 = assay: as above; conditions: MCC and control cell lines, CellTiter-Glo viability, 72 h; series mostly up to 46 µM
In short: as §2

NIH3T3 [4] = assay: as above; conditions: MCC and control cell lines, CellTiter-Glo viability, 72 h; at 44.8 µM (top of the series) unless noted
In short: as §2

UISO = assay: as above; conditions: MCC and control cell lines, CellTiter-Glo viability, 72 h; series mostly up to 46 µM
In short: as §2

C33A = assay: Primary qHTS to identify gynecologic anti-cancer compounds using libraries of approved drugs and bioactive compounds (AID 1345084); conditions: Gynecologic cancer cell panel viability, ATPlite luminescence, 48 h; series mostly up to 57.5 µM; also: nearly all actives have a fitted effect of over 55% in size
In short: (§3)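 48 h compound exposure at 37 C, 5% CO2; five-point qHTS. ATPlite luminescence readout of cell ATP.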

CAOV3 = assay: as above; conditions: Gynecologic cancer cell panel viability, ATPlite luminescence, 48 h; series mostly up to 57.5 µM
In short: as §3

CASKI = assay: as above; conditions: Gynecologic cancer cell panel viability, ATPlite luminescence, 48 h; series mostly up to 57.5 µM
In short: as §3

Es-2 = assay: as above; conditions: Gynecologic cancer cell panel viability, ATPlite luminescence, 48 h; series mostly up to 57.5 µM
In short: as §3

HeLa = assay: as above; conditions: Gynecologic cancer cell panel viability, ATPlite luminescence, 48 h; series mostly up to 57.5 µM
In short: as §3

Hek293T [5] = assay: as above; conditions: Gynecologic cancer cell panel viability, ATPlite luminescence, 48 h, control line for the selectivity index; series mostly up to 57.5 µM
In short: as §3

JEG-3 = assay: as above; conditions: Gynecologic cancer cell panel viability, ATPlite luminescence, 48 h; series mostly up to 57.5 µM
In short: as §3

OV90 = assay: as above; conditions: Gynecologic cancer cell panel viability, ATPlite luminescence, 48 h; series mostly up to 57.5 µM
In short: as §3

MCC-26 = assay: qHTS assay to identify novel small-molecules to repurpose for Merkel cell carcinoma treatment (AID 1296009); conditions: MCC and control cell lines, CellTiter-Glo viability, 72 h; series mostly up to 46 µM; also: nearly all actives have a fitted effect of over 60% in size; also: potency is read from the fitted curve at half-maximal effect
In short: as §2

WaGa = assay: as above; conditions: MCC and control cell lines, CellTiter-Glo viability, 72 h; series mostly up to 46 µM
In short: as §2

HEK293T [6] = assay: as above; conditions: MCC and control cell lines, CellTiter-Glo viability, 72 h; at 44.8 µM (top of the series) unless noted
In short: as §2
% is scaled to controls: 0 for no effect and ±100 for the full control effect.

Cc1ccc(C(=O)C(C)CN2CCCCC2)cc1 (configuration not stated)
active: Potency (MKL-2) 10.6 µM
inactive: outcome (HaCat [1]) inactive; activator | max response (KB-3-1) 7.56% and -13.6% and 2.39% | max response (NIH3T3 [2]) -4.42% | outcome (NIH3T3 [2]) | outcome (HACAT [3]) inactive; activator | Potency (MCC-13) | Potency (MKL-1) | outcome (NIH3T3 [4]) | Potency (UISO) | Potency (C33A) | Potency (CAOV3) | Potency (CASKI) | Potency (Es-2) | Potency (HeLa) | Potency (Hek293T [5]) | Potency (JEG-3) | Potency (OV90)

CC1(C)O[C@@H]2C[C@H]3[C@@H]4CCC5=CC(=O)CC[C@]5(C)[C@@]4(F)[C@@H](O)C[C@]3(C)[C@]2(C(=O)CCl)O1
inactive: outcome (HaCat [1]) | max response (KB-3-1) 33.4% | max response (NIH3T3 [2]) -10.1% | outcome (HACAT [3]) | Potency (MCC-13) | Potency (MCC-26) | Potency (MKL-1) | Potency (MKL-2) | Potency (UISO) | Potency (WaGa) | Potency (C33A) | Potency (CAOV3) | Potency (CASKI) | Potency (Es-2) | Potency (HeLa) | Potency (Hek293T [5]) | Potency (JEG-3)

Cc1cc2c(cc1CC(=O)c1sccc1S(=O)(=O)Nc1onc(C)c1Cl)OCO2
inactive: max response (HaCat [1]) -2.94% | outcome (HaCat [1]) | max response (KB-3-1) 9.67% | max response (NIH3T3 [2]) 0.409% and 4.42% | outcome (HACAT [3]) | outcome (HEK293T [6]) | Potency (MCC-13) | Potency (MCC-26) | Potency (MKL-1) | Potency (MKL-2) | Potency (UISO) | Potency (WaGa) | Potency (C33A) | Potency (CAOV3) | Potency (CASKI) | Potency (Es-2) | Potency (HeLa) | Potency (Hek293T [5]) | Potency (JEG-3) | Potency (OV90)

CCCCS(=O)(=O)N[C@@H](Cc1ccc(OCCCCC2CCNCC2)cc1)C(=O)O
inactive: max response (HaCat [1]) -0.76% | outcome (HaCat [1]) | max response (KB-3-1) -7.62% | outcome (KB-3-1) | max response (NIH3T3 [2]) -1.76% | outcome (NIH3T3 [2]) | outcome (HACAT [3]) | Potency (MCC-13) | Potency (MCC-26) | Potency (MKL-1) | Potency (MKL-2) | outcome (NIH3T3 [4]) | Potency (UISO) | Potency (WaGa) | Potency (C33A) | Potency (CASKI) | Potency (Es-2) | Potency (HeLa) | Potency (Hek293T [5]) | Potency (JEG-3) | Potency (OV90)

COC(=O)CCc1ccc(OCC(O)CNC(C)C)cc1 (configuration not stated)
inactive: max response (HaCat [1]) -0.177% | outcome (HaCat [1]) | max response (KB-3-1) 4.51% and -9.53% | max response (NIH3T3 [2]) 1.54% and 3.52% | outcome (HACAT [3]) | Potency (MCC-13) | Potency (MCC-26) | Potency (MKL-1) | Potency (MKL-2) | Potency (UISO) | Potency (WaGa) | Potency (C33A) | Potency (CASKI) | Potency (Es-2) | Potency (HeLa) | Potency (Hek293T [5]) | Potency (JEG-3) | Potency (OV90)

CC(C)COC(=O)c1ccc(N)cc1
inactive: outcome (HaCat [1]) | max response (KB-3-1) 12.1% | max response (NIH3T3 [2]) 3.91% | outcome (HACAT [3]) | Potency (MCC-13) | Potency (MCC-26) | Potency (MKL-1) | Potency (MKL-2) | Potency (UISO) | Potency (WaGa) | Potency (C33A) | Potency (CAOV3) | Potency (CASKI) | Potency (Es-2) | Potency (HeLa) | Potency (Hek293T [5]) | Potency (JEG-3) | Potency (OV90)
